Experimental data reported in PubChem BioAssay AID1159580 (chemical genetic matrix, 2015).
Hit rate of the full screen: of about 5,500 compounds, about 2,000 (36%) were called active. Inconclusive results (about 18%) are left out. Cut-off read from the data, not from the text of the source: active = normalized growth mostly below about 0.91 (no sharp cut-off); inconclusive = no clear call, values can overlap the other calls; inactive = mostly above about 0.92. The list shows a part of the results.

Test: chemical genetic growth profiling, strain panel (AID 1159580);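 note: tested at 20 µM; growth read once vehicle control cultures reached saturation at 30 °C; 1 = growth at the plate median or of vehicle wells; lower values mean less growth of the strain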
Conditions: growth OD
[1] = S. cerevisiae deletion strains, locus YBR229C, strain ROT2, hits give low values
[2] = S. cerevisiae deletion strains, locus YDL101C, strain DUN1, hits give low values
[3] = S. cerevisiae deletion strains, locus YDR150W, strain NUM1, hits give low values
[4] = S. cerevisiae deletion strains, locus YEL061C, strain CIN8, hits give low values
[5] = S. cerevisiae deletion strains, locus YHR030C, strain SLT2, hits give low values
[6] = S. cerevisiae deletion strains, locus YHR087W, strain rtc3, hits give low values
[7] = S. cerevisiae deletion strains, locus YJR043C, strain POL32, hits give low values
[8] = S. cerevisiae deletion strains, locus YJR075W, strain HOC1, hits give low values
[9] = S. cerevisiae deletion strains, locus YLR039C, strain RIC1, hits give low values
[10] = S. cerevisiae deletion strains, locus YLR058C, strain SHM2 (second series), hits give low values
[11] = S. cerevisiae deletion strains, locus YLR085C, strain ARP6, hits give low values
[12] = S. cerevisiae deletion strains, locus YLR262C, strain YPT6, hits give low values
[13] = S. cerevisiae deletion strains, locus YML094W, strain GIM5, hits give low values
[14] = S. cerevisiae deletion strains, locus YMR219W, strain ESC1, hits give low values
[15] = S. cerevisiae deletion strains, locus YMR263W, strain SAP30, hits give low values
[16] = S. cerevisiae deletion strains, locus YMR307W, strain GAS1, hits give low values
[17] = S. cerevisiae deletion strains, locus YNL153C, strain GIM3, hits give low values
[18] = S. cerevisiae deletion strains, locus YNL298W, strain CLA4 (second series), hits give low values
[19] = S. cerevisiae deletion strains, locus YNL322C, strain KRE1, hits give low values
[20] = S. cerevisiae deletion strains, locus YNR030W, strain Alg12, hits give low values
[21] = S. cerevisiae deletion strains, locus YPL055C, strain LGE1, hits give low values
[22] = S. cerevisiae deletion strains, locus YPL241C, strain CIN2, hits give low values
[23] = S. cerevisiae deletion strains, locus YPR135W, strain CTF4, hits give low values
[24] = S. cerevisiae strains, strain wild type, hits give low values

Measured: normalized growth

O=c1[nH]cnc2ccc(Br)cc12
inactive: [1] 1.01 | [2] 0.98 | S. cerevisiae deletion strains, locus YDL134C, strain PPH21, hits give low values 1.01 | [3] 0.918 | [4] 0.998 | S. cerevisiae deletion strains, locus YGR078C, strain PAC10, hits give low values 1 | [5] 0.994 | [6] 1.01 | S. cerevisiae deletion strains, locus YJL187C, strain SWE1, hits give low values 1.01 | [7] 1.02 | [8] 1.01 | S. cerevisiae deletion strains, locus YKL190W, strain CNB1, hits give low values 1.01 | [9] 1.02 | [10] 1.01 | [11] 1.01 | [12] 1.01 | [13] 0.98 | [14] 1.01 | [15] 0.949 | [16] 1.02 | [17] 1 | [18] 1.04 | [19] 1.01 | [20] 1.01 | [21] 0.921 | [22] 1.01 | [23] 0.97 | [24] 1

O=c1[nH]c(-c2cc(Br)cs2)nc2ccc(Cl)cc12
active: [14] 1.13 [resistant]
inactive: S. cerevisiae deletion strains, locus YAL013W, strain DEP1, hits give low values 1.01 | [1] 1.01 | [2] 1 | [3] 0.938 | [4] 1.01 | [5] 1.03 | [6] 1.04 | [7] 1.01 | [8] 1.06 | [9] 1.1 | [10] 1 | [11] 1.06 | [12] 1.07 | [13] 1.04 | [15] 0.954 | [16] 1.06 | [17] 1.04 | [18] 1.04 | [19] 1.01 | [20] 1.04 | [21] 0.896 | [22] 0.999 | [23] 1.07 | [24] 1.02

O=C(NC(Cc1cc(=O)[nH]c2ccccc12)C(=O)O)c1ccc(Cl)cc1 (configuration not stated)
inactive: S. cerevisiae deletion strains, locus YAL021C, strain ccr4, hits give low values 1.01 | S. cerevisiae deletion strains, locus YAL026C, strain drs2, hits give low values 1 | S. cerevisiae deletion strains, locus YAL030W, strain snc1, hits give low values 1 | S. cerevisiae deletion strains, locus YBL061C, strain skt5, hits give low values 1 | S. cerevisiae deletion strains, locus YBR009C, strain hhf1, hits give low values 1.01 | S. cerevisiae deletion strains, locus YBR023C, strain chs3, hits give low values 1.01 | S. cerevisiae deletion strains, locus YBR171W, strain sec66, hits give low values 0.992 | S. cerevisiae deletion strains, locus YBR231C, strain swc5, hits give low values 0.994 | S. cerevisiae deletion strains, locus YBR279W, strain paf1, hits give low values 0.997 | S. cerevisiae deletion strains, locus YCL011C, strain gbp2, hits give low values 1 | S. cerevisiae deletion strains, locus YCL016C, strain dcc1, hits give low values 0.994 | S. cerevisiae deletion strains, locus YCL061C, strain MRC1, hits give low values 0.994 | S. cerevisiae deletion strains, locus YCL069W, strain vba3, hits give low values 1 | S. cerevisiae deletion strains, locus YCR088W, strain abp1, hits give low values 0.994 | S. cerevisiae deletion strains, locus YDL005C, strain med2, hits give low values 1 | S. cerevisiae deletion strains, locus YDL040C, strain nat1, hits give low values 1 | S. cerevisiae deletion strains, locus YDR001C, strain nth1, hits give low values 0.997 | S. cerevisiae deletion strains, locus YDR069C, strain doa4, hits give low values 1 | S. cerevisiae deletion strains, locus YDR137W, strain rgp1, hits give low values 0.969 | S. cerevisiae deletion strains, locus YDR159W, strain sac3, hits give low values 1.01 | S. cerevisiae deletion strains, locus YDR195W, strain ref2 0.972 | S. cerevisiae deletion strains, locus YDR297W, strain sur2, hits give low values 1.01 | S. cerevisiae deletion strains, locus YDR334W, strain swr1, hits give low values 1.02 | S. cerevisiae deletion strains, locus YDR335W, strain msn5, hits give low values 1 | S. cerevisiae deletion strains, locus YDR392W, strain spt3, hits give low values 1.03 | S. cerevisiae deletion strains, locus YEL003W, strain gim4, hits give low values 0.998 | S. cerevisiae deletion strains, locus YEL037C, strain rad23, hits give low values 0.982 | S. cerevisiae deletion strains, locus YEL061C, strain CIN8 (second series), hits give low values 1 | S. cerevisiae deletion strains, locus YER015W, strain faa2, hits give low values 1.01 | S. cerevisiae deletion strains, locus YER016W, strain bim1, hits give low values 1 | S. cerevisiae deletion strains, locus YER111C, strain swi4, hits give low values 0.999 | S. cerevisiae deletion strains, locus YER155C, strain BEM2 (second series), hits give low values 1 | S. cerevisiae deletion strains, locus YFR010W, strain ubp6, hits give low values 0.995 | S. cerevisiae deletion strains, locus YGL167C, strain pmr1, hits give low values 1.01 | S. cerevisiae deletion strains, locus YGL173C, strain kem1, hits give low values 1.01 | S. cerevisiae deletion strains, locus YGL227W, strain vid30, hits give low values 1 | S. cerevisiae deletion strains, locus YGL240W, strain doc1, hits give low values 0.998 | S. cerevisiae deletion strains, locus YGL253W, strain hxk2, hits give low values 1 | S. cerevisiae deletion strains, locus YHR013C, strain ard1, hits give low values 1 | S. cerevisiae deletion strains, locus YHR027C, strain rpn1, hits give low values 0.996 | [5] 0.993 | S. cerevisiae deletion strains, locus YHR079C, strain IRE1, hits give low values 0.99 | S. cerevisiae deletion strains, locus YHR142W, strain chs7, hits give low values 0.986 | S. cerevisiae deletion strains, locus YJL092W, strain hpr5, hits give low values 0.998 | S. cerevisiae deletion strains, locus YJL095W, strain BCK1 (second series), hits give low values 0.997 | S. cerevisiae deletion strains, locus YJL095W, strain BCK1, hits give low values 0.988 | S. cerevisiae deletion strains, locus YJL115W, strain asf1, hits give low values 1 | S. cerevisiae deletion strains, locus YJL129C, strain trk1, hits give low values 1 | S. cerevisiae deletion strains, locus YJL154C, strain vps35, hits give low values 1 | S. cerevisiae deletion strains, locus YJL164C, strain tpk1, hits give low values 1 | S. cerevisiae deletion strains, locus YJL166W, strain qcr8, hits give low values 0.995 | S. cerevisiae deletion strains, locus YJR066W, strain TOR1, hits give low values 0.913 | S. cerevisiae deletion strains, locus YKL160W, strain elf1, hits give low values 0.998 | S. cerevisiae deletion strains, locus YKR026C, strain gcn3, hits give low values 0.994 | S. cerevisiae deletion strains, locus YKR091W, strain srl3, hits give low values 1 | S. cerevisiae deletion strains, locus YLL001W, strain dnm1, hits give low values 0.997 | S. cerevisiae deletion strains, locus YLL026W, hits give low values 1 | S. cerevisiae deletion strains, locus YLL041C, strain sdh2, hits give low values 0.997 | S. cerevisiae deletion strains, locus YLR027C, strain aat2, hits give low values 0.994 | S. cerevisiae deletion strains, locus YLR113W, strain HOG1, hits give low values 0.995 | S. cerevisiae deletion strains, locus YLR221C, strain rsa3, hits give low values 0.999 | S. cerevisiae deletion strains, locus YLR258W, strain gsy2, hits give low values 1 | S. cerevisiae deletion strains, locus YLR262C, strain YPT6 (second series), hits give low values 1 | S. cerevisiae deletion strains, locus YLR320W, strain mms22, hits give low values 0.996 | S. cerevisiae deletion strains, locus YLR342W, strain FKS1, hits give low values 0.991 | S. cerevisiae deletion strains, locus YLR357W, strain rsc2, hits give low values 0.993 | S. cerevisiae deletion strains, locus YLR370C, strain arc18, hits give low values 1 | S. cerevisiae deletion strains, locus YLR384C, strain iki3, hits give low values 0.998 | S. cerevisiae deletion strains, locus YML120C, strain ndi1, hits give low values 1 | S. cerevisiae deletion strains, locus YMR058W, strain fet3, hits give low values 1.01 | S. cerevisiae deletion strains, locus YMR125W, strain sto1, hits give low values 1.01 | S. cerevisiae deletion strains, locus YMR129W, hits give low values 0.983 | S. cerevisiae deletion strains, locus YMR205C, strain PFK2, hits give low values 0.997 | S. cerevisiae deletion strains, locus YMR231W, strain pep5, hits give low values 1.01 | S. cerevisiae deletion strains, locus YNL071W, strain lat1, hits give low values 1.01 | S. cerevisiae deletion strains, locus YNL183C, strain NPR1, hits give low values 0.934 | S. cerevisiae deletion strains, locus YNL209W, strain ssb2, hits give low values 1 | S. cerevisiae deletion strains, locus YNL248C, strain rpa49, hits give low values 0.994 | S. cerevisiae deletion strains, locus YNL322C, strain KRE1 (second series), hits give low values 0.992 | S. cerevisiae deletion strains, locus YNR049C, strain mso1, hits give low values 0.986 | S. cerevisiae deletion strains, locus YOR001W, strain rrp6, hits give low values 0.988 | S. cerevisiae deletion strains, locus YOR070C, strain gyp1, hits give low values 1.01 | S. cerevisiae deletion strains, locus YOR080W, strain dia2, hits give low values 0.998 | S. cerevisiae deletion strains, locus YOR083W, strain WHI5, hits give low values 1 | S. cerevisiae deletion strains, locus YOR106W, strain vam3, hits give low values 0.993 | S. cerevisiae deletion strains, locus YOR231W, strain MKK1, hits give low values 0.988 | S. cerevisiae deletion strains, locus YOR265W, strain rbl2, hits give low values 1 | S. cerevisiae deletion strains, locus YOR270C, strain vph1, hits give low values 1.03 | S. cerevisiae deletion strains, locus YOR290C, strain snf2, hits give low values 1.01 | S. cerevisiae deletion strains, locus YPL051W, strain arl3, hits give low values 1.01 | S. cerevisiae deletion strains, locus YPL078C, strain atp4, hits give low values 0.999 | S. cerevisiae deletion strains, locus YPL106C, strain sse1, hits give low values 1.01 | S. cerevisiae deletion strains, locus YPL240C, strain hsp82, hits give low values 0.982 | S. cerevisiae deletion strains, locus YPL256C, strain CLN2, hits give low values 1.01
